Results: the antibiotic and cytotoxicity screens of Wong et al. (2023)
Among all 39,000 compounds or so, about 3,300 (8.5%) were called active. Only a selection was taken, and actives are over-represented in it overall.

These compounds were tested on HepG2 (assay: cytotoxicity call (relative viability < 0.9)). Details: 10 µM.

SMILES | cytotoxicity call
COc1ccc([Si](C)(C)[C@@H]2[C@@H](CCO)O[C@]3(C(=O)N(Cc4ccccc4)c4ccc(N5CCCCC5=O)cc43)[C@H]2C)cc1 | inactive
Cc1ccc(S(=O)(=O)N(C)C[C@@H]2Oc3ccc(NC(=O)C4CC4)cc3C(=O)N([C@H](C)CO)C[C@@H]2C)cc1 | inactive
C[C@@H]1CN([C@@H](C)CO)C(=O)c2cccc(NS(=O)(=O)c3ccccc3)c2O[C@H]1CN(C)S(=O)(=O)c1cn(C)cn1 | inactive
CC1=CC(=O)c2ccccc2C1=O | active
C[C@@H]1CCCCO[C@@H](CN(C)Cc2ccc(C(F)(F)F)cc2)[C@@H](C)CN([C@H](C)CO)C(=O)c2cc(NC(=O)Nc3ccc4c(c3)OCO4)ccc2O1 | inactive
CC(C)NC(=O)Nc1ccc2c(c1)CC(=O)N([C@@H](C)CO)C[C@H](C)[C@H](CN(C)S(=O)(=O)c1ccc(F)cc1)O2 | inactive
CN1CCN(C(=O)C[C@H]2CC[C@@H]3[C@H](COC[C@H](O)CN3C(=O)C3CCOCC3)O2)CC1 | inactive
Cc1ccc2c(c1)C(=O)C[C@@H](c1ccc(Cl)cc1Cl)O2 | inactive
COc1ccc(CN(C)C[C@@H]2OCCCC[C@H](C)Oc3ccc(NC(=O)Nc4ccc5c(c4)OCO5)cc3C(=O)N([C@@H](C)CO)C[C@@H]2C)cc1 | inactive
C[C@@H]1CCCCO[C@@H](CN(C)C(=O)NC2CCCCC2)[C@H](C)CN([C@@H](C)CO)C(=O)c2cc(NS(=O)(=O)c3ccccc3)ccc2O1 | active
CC(C)NC(=O)N(C)C[C@@H]1Oc2ccc(NS(=O)(=O)c3ccc(F)cc3)cc2C(=O)N([C@H](C)CO)C[C@H]1C | inactive
C[C@H]1CN([C@@H](C)CO)C(=O)Cc2cc(NC(=O)Nc3ccc(C(F)(F)F)cc3)ccc2O[C@@H]1CN(C)C(=O)Nc1ccc2c(c1)OCO2 | inactive
C[C@H](CO)N1C[C@H](C)[C@H](CN(C)Cc2ccc(C(F)(F)F)cc2)Oc2c(NC(=O)c3ccc(-c4nccs4)cc3)cccc2C1=O | inactive
C=CCOc1nc(NCC)nc(N(C)C)n1 | inactive
COc1ccc(S(=O)(=O)Nc2ccc3c(c2)CC(=O)N([C@@H](C)CO)C[C@@H](C)[C@@H](CN(C)S(C)(=O)=O)O3)cc1 | inactive
C=CCC[C@H](Cc1ccc(F)cc1)C(=O)OC[C@@H]1CCCN1C(=O)[C@H](CC=C)CC(=O)N(CCO)Cc1ccccc1 | inactive
C[C@@H]1CN([C@H](C)CO)C(=O)c2cc(NC(=O)Cc3ccccc3)ccc2O[C@@H](C)CCCCO[C@H]1CN(C)Cc1ccccc1 | inactive
CC1(C)CC(=O)c2c(C(F)(F)F)nn(-c3ccc(C(N)=O)c(O[C@H]4CC[C@H](N)CC4)c3)c2C1 | inactive
C[C@@H]1CCCCO[C@H](CN(C)Cc2ccc(Cl)c(Cl)c2)[C@@H](C)CN([C@H](C)CO)C(=O)c2cc(NS(C)(=O)=O)ccc2O1 | inactive
CO[C@@H](CN(C)S(=O)(=O)c1cccc(Cl)c1)[C@@H](C)CN([C@@H](C)CO)S(=O)(=O)c1cccc(Cl)c1 | inactive
COc1ccc(S(=O)(=O)N(C)C[C@@H]2Oc3ccc(NC(=O)Nc4c(C)noc4C)cc3CC(=O)N([C@H](C)CO)C[C@@H]2C)cc1 | inactive
Cc1noc(C)c1NC(=O)Nc1ccc2c(c1)CC(=O)N([C@H](C)CO)C[C@@H](C)[C@@H](CN(C)Cc1ccc(C(=O)Nc3ccccc3N)cc1)O2 | inactive

SMILES | cytotoxicity call
O=C(C[C@H]1CC[C@@H]2[C@H](COC[C@@H](O)CN2C(=O)C2CC2)O1)NCc1ccncc1 | inactive
C[C@H](CO)N1C[C@H](C)[C@@H](CN(C)C(=O)Cc2ccccc2)OCCCC[C@H](C)Oc2ccc(NS(=O)(=O)c3cccs3)cc2C1=O | inactive
C[C@@H]1CN([C@@H](C)CO)C(=O)c2cccc(NC(=O)Nc3ccc(C(F)(F)F)cc3)c2O[C@H]1CN(C)Cc1ccc(C(F)(F)F)cc1 | active
C[C@@H]1CN([C@H](C)CO)C(=O)c2cc(NC(=O)Nc3ccc(F)cc3)ccc2O[C@@H](C)CCCCO[C@@H]1CN(C)CC1CCCCC1 | active
CC(C)CC#Cc1ccc2c(c1)O[C@@H](CN(C)S(=O)(=O)c1cccc(F)c1)[C@H](C)CN([C@@H](C)CO)S2(=O)=O | inactive
C[C@@H]1CN([C@H](C)CO)C(=O)c2cc(NC(=O)Nc3ccccc3)ccc2O[C@@H]1CN(C)Cc1ccc(-c2ccccc2)cc1 | active
COc1ccc(NC(=O)N(C)C[C@@H]2Oc3ccc(NS(=O)(=O)c4c(C)noc4C)cc3C(=O)N([C@@H](C)CO)C[C@@H]2C)cc1 | active
COc1ccc(NC(=O)N(C)C[C@H]2Oc3ccc(NC(=O)Nc4cccc5ccccc45)cc3C(=O)N([C@@H](C)CO)C[C@@H]2C)cc1 | inactive
C=C(CO)C(=O)O[C@H]1C[C@@]2(C)OC(=O)/C(=C/C)[C@]2(O)CC[C@@]2(C)CC(=O)[C@]1(C(=C)C(=O)OC)O2 | inactive
O=C(C[C@H]1C[C@H]2c3cc(NS(=O)(=O)c4ccc(F)cc4)ccc3O[C@H]2[C@@H](CO)O1)NCc1ccccn1 | inactive
COc1ccc2c3c(n(c2c1)C)[C@@H](CO)N(C[C@]13CN(C1)S(=O)(=O)c1ccc(cc1)C)S(=O)(=O)c1ccc(cc1)C | inactive
C[C@@H]1CCCCO[C@@H](CN(C)S(C)(=O)=O)[C@H](C)CN([C@@H](C)CO)C(=O)c2cc(NS(=O)(=O)c3ccc(F)cc3)ccc2O1 | inactive
COc1cccc(CN(C)C[C@@H]2OCc3ccccc3-c3c(n(C)c4ccccc34)C(=O)N([C@H](C)CO)C[C@@H]2C)c1 | inactive
COc1cc(N2CCC(N(C)C)CC2)ccc1Nc1ncc(Cl)c(Nc2ccccc2P(C)(C)=O)n1 | active
C[C@H]1CN([C@@H](C)CO)C(=O)Cc2cc(NC(=O)Nc3ccc(F)cc3)ccc2O[C@@H]1CN(C)Cc1ccc(Oc2ccccc2)cc1 | active
C[C@@H]1CCCCO[C@H](CN(C)S(C)(=O)=O)[C@@H](C)CN([C@@H](C)CO)C(=O)c2cc(NC(=O)Nc3ccc(C(F)(F)F)cc3)ccc2O1 | inactive
C[C@@H]1CN([C@H](C)CO)S(=O)(=O)c2ccc(C#CC3CC3)cc2O[C@H]1CN(C)C(=O)C1CCCCC1 | inactive
C[C@@H]1CCCCO[C@@H](CN(C)C(=O)C2CCCCC2)[C@H](C)CN([C@H](C)CO)C(=O)c2cc(NC(=O)Cc3ccccc3)ccc2O1 | inactive
C[C@H](CO)N1C[C@H](C)[C@@H](CN(C)S(=O)(=O)c2ccccc2C#N)OCc2cnnn2CCCC1=O | inactive
C[C@@H]1CN([C@@H](C)CO)C(=O)c2c(c3ccccc3n2C)-c2ccccc2CO[C@@H]1CN(C)Cc1ccccc1 | inactive
C=CC(=O)NCCN1CCCCC1 | inactive
Cc1ccc(S(=O)(=O)N(C)C[C@@H]2Oc3ccc(NC(=O)Nc4cccc5ccccc45)cc3CC(=O)N([C@H](C)CO)C[C@@H]2C)cc1 | active

SMILES | cytotoxicity call
COc1ccc(CN(C)C[C@H]2Oc3ccc(NC(=O)Nc4ccc(C(F)(F)F)cc4)cc3CC(=O)N([C@@H](C)CO)C[C@H]2C)cc1 | active
Cc1ccc(S(=O)(=O)Nc2ccc3c(c2)CC(=O)N([C@H](C)CO)C[C@@H](C)[C@@H](CN(C)Cc2ccc(-c4ccccc4)cc2)O3)cc1 | active
Cc1ccc(S(=O)(=O)N(C)C[C@H]2Oc3ncc(-c4ccncc4)cc3C(=O)N([C@@H](C)CO)C[C@@H]2C)cc1 | inactive
C[C@H](CO)N1C[C@H](C)[C@@H](CN(C)S(=O)(=O)c2ccc(F)cc2)Oc2ncc(-c3ccncc3)cc2C1=O | inactive
Cc1noc(C)c1S(=O)(=O)Nc1ccc2c(c1)C(=O)N([C@@H](C)CO)C[C@@H](C)[C@@H](CN(C)Cc1ccc3c(c1)OCO3)O2 | inactive
O=c1[nH]c(=O)n(C2CC(O)C(CO)O2)cc1F (stereo unspecified) | active
C[C@H]1CCCn2nncc2COCCNC1=O | inactive
C[C@H]1CN([C@@H](C)CO)C(=O)c2cccc(NS(=O)(=O)c3cn(C)cn3)c2O[C@@H]1CN(C)CC1CC1 | inactive
C[C@@H]1CN([C@H](C)CO)S(=O)(=O)c2ccc(C#Cc3ccccc3)cc2O[C@@H]1CN(C)S(=O)(=O)c1cn(C)cn1 | inactive
COC(=O)c1c[nH]c(=S)n1C | inactive
C[C@@H]1CCCCO[C@@H](CN(C)Cc2ccc(Cl)c(Cl)c2)[C@H](C)CN([C@@H](C)CO)C(=O)c2cc(NC(=O)C3CCCCC3)ccc2O1 | inactive
C[C@H](CO)N1C[C@H](C)[C@H](CN(C)C(=O)Nc2ccc3c(c2)OCO3)Oc2ccc(NC(=O)Nc3ccc(C(F)(F)F)cc3)cc2CC1=O | inactive
CC(C)NC(=O)N(C)C[C@@H]1Oc2c(NS(=O)(=O)c3ccc(Cl)cc3)cccc2C(=O)N([C@H](C)CO)C[C@@H]1C | inactive
C[C@@H]1CN([C@H](C)CO)C(=O)c2cccc(NC(=O)NC3CCCCC3)c2O[C@@H]1CN(C)Cc1ccc(Cl)c(Cl)c1 | inactive
O=C(C[C@@H]1CC[C@H]2[C@@H](COC[C@H](O)CN2C(=O)Nc2cccc(F)c2)O1)NCCCN1CCOCC1 | inactive
COc1cccc(CNC(=O)C[C@@H]2C=C[C@H](NC(=O)C3CCOCC3)[C@@H](CO)O2)c1 | inactive
COc1cccc(-c2ccc3c(c2)O[C@@H](CN(C)C(=O)C2CC2)[C@@H](C)CN([C@H](C)CO)S3(=O)=O)c1 | inactive
C[C@@H]1CN([C@H](C)CO)C(=O)c2cc(N(C)C)ccc2O[C@@H](C)CCCCO[C@@H]1CN(C)C(=O)Nc1ccc(C(F)(F)F)cc1 | inactive
C[C@@H]1CN([C@@H](C)CO)S(=O)(=O)c2ccc(C#CC3CC3)cc2O[C@H]1CN(C)C(=O)c1cccc(F)c1 | inactive
O=C(N[C@H](c1ccc(Cl)cc1)c1ccccn1)C1CCN(CCOc2ccc(Cl)cc2Cl)CC1 | inactive
CCCC1CCC(c2ccc(OC(=O)c3ccco3)cc2)CC1 (stereo unspecified) | inactive
O=C(C[C@@H]1CC=CCC[C@@H](Cc2ccc(F)cc2)C(=O)OC[C@H](Cc2c[nH]c3ccccc23)NC1=O)N[C@H](CO)Cc1ccccc1 | active
